# Results filed as inconclusive are left out. A call without a number means that no potency is given here. Activity calls are given as the source filed them. Calls follow the shape of the dose curve; as a rule, active = well fitted cell-killing curve with a large enough effect; inconclusive = small, poorly fitted or top-dose-only effect, or effect the other way; inactive = flat fitted curve, though single readings scatter.
# Assays:
# Experiment in all cases: Primary qHTS to identify gynecologic anti-cancer compounds using libraries of approved drugs and bioactive compounds (AID 1345084); also: nearly all actives have a fitted effect of over 55% in size
# [1] = tested on: C33A; conditions: Gynecologic cancer cell panel viability, ATPlite luminescence, 48 h; series mostly up to 57.5 µM
# Outline: (§1)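 Measured: luminescence after ATPlite addition (15 min, RT). Exposure: 48 h, 37 C, 5% CO2.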
# [2] = tested on: CASKI; conditions: Gynecologic cancer cell panel viability, ATPlite luminescence, 48 h; series mostly up to 57.5 µM
# Outline: as §1
# [3] = tested on: Es-2; conditions: Gynecologic cancer cell panel viability, ATPlite luminescence, 48 h; series mostly up to 57.5 µM
# Outline: as §1
# [4] = tested on: JEG-3; conditions: Gynecologic cancer cell panel viability, ATPlite luminescence, 48 h; series mostly up to 57.5 µM
# Outline: as §1
# [5] = tested on: HeLa; conditions: Gynecologic cancer cell panel viability, ATPlite luminescence, 48 h; series mostly up to 57.5 µM
# Outline: as §1
# [6] = tested on: Hek293T; conditions: Gynecologic cancer cell panel viability, ATPlite luminescence, 48 h, control line for the selectivity index; series mostly up to 57.5 µM
# Outline: as §1
# [7] = tested on: OV90; conditions: Gynecologic cancer cell panel viability, ATPlite luminescence, 48 h; series mostly up to 57.5 µM
# Outline: as §1
# [8] = tested on: CAOV3; conditions: Gynecologic cancer cell panel viability, ATPlite luminescence, 48 h; series mostly up to 57.5 µM
# Outline: as §1
# Potency is read from the fitted curve at half-maximal effect.
smiles,measurement,setting,value
CC(C)C[C@H](C(=O)O)c1cc(-c2ccc(C(F)(F)F)cc2)cc(-c2ccc(C(F)(F)F)cc2)c1,Potency,[1],inactive
same,Potency,[2],inactive
same,Potency,[3],inactive
same,Potency,[4],inactive
CC(C)c1ccc(-c2cc(=O)c3ccccc3o2)cc1,Potency,[1],11.2 µM (active)
same,Potency,[2],inactive
same,Potency,[4],8.91 µM (active)
CN1CCN(C2CCN(C(=O)Nc3cc(Oc4ccc(NC(=O)C5(C(=O)Nc6ccc(F)cc6)CC5)c(F)c4)ccn3)CC2)CC1,Potency,[1],inactive
same,Potency,[2],inactive
same,Potency,[5],inactive
same,Potency,[6],inactive
O=C(O)CSc1cc(NS(=O)(=O)c2ccc(Br)cc2)c2ccccc2c1O,Potency,[1],inactive
same,Potency,[2],inactive
same,Potency,[3],inactive
same,Potency,[6],inactive
same,Potency,[7],inactive
CCCCNc1ncc(-c2ccc(CN3CCOCC3)cn2)c(NC2CCC(O)CC2)n1 (stereo not drawn),Potency,[1],inactive
same,Potency,[2],inactive
same,Potency,[3],inactive
same,Potency,[6],inactive
same,Potency,[4],inactive
same,Potency,[7],inactive
CC(=O)Nc1nc(C)c(-c2nc(N3CCCC(O)C3)no2)s1 (stereo not drawn),Potency,[1],inactive
same,Potency,[3],inactive
O=C1Cc2c([nH]c3ccc(Br)cc23)-c2ncccc2N1,Potency,[1],inactive
same,Potency,[2],inactive
same,Potency,[3],inactive
same,Potency,[6],inactive
same,Potency,[4],inactive
CC#CC(=O)Nc1ccc2ncnc(Nc3cccc(Br)c3)c2c1,Potency,[1],11.2 µM (active)
same,Potency,[2],8.91 µM (active)
same,Potency,[3],14.1 µM (active)
same,Potency,[4],inactive
same,Potency,[7],inactive
O=C(NCCCn1ccnc1)c1cc(-c2ccco2)on1,Potency,[1],inactive
same,Potency,[2],inactive
same,Potency,[5],inactive
same,Potency,[6],inactive
same,Potency,[4],inactive
same,Potency,[7],inactive
C/C=C(\C)C(=O)O[C@H]1C=C(CO)C(=O)[C@H](OC(C)=O)[C@H]1C(C)C,Potency,[1],12.6 µM (active)
same,Potency,[5],inactive
same,Potency,[7],inactive
Cc1sc2c(c1C)C(c1ccc(Cl)cc1)=N[C@@H](CC(=O)Nc1ccc(OCCOCCOCCOCCNc3cccc4c3C(=O)N(C3CCC(=O)NC3=O)C4=O)cc1)c1nnc(C)n1-2 (stereo partly drawn),Potency,[1],inactive
same,Potency,[6],inactive
CCOc1cc(C(C)(C)C)ccc1C1=NC(C)(c2ccc(Cl)cc2)C(C)(c2ccc(Cl)cc2)N1C(=O)N1CCN(CCCS(C)(=O)=O)CC1 (stereo not drawn),Potency,[1],inactive
same,Potency,[3],inactive
same,Potency,[5],inactive
same,Potency,[6],inactive
same,Potency,[4],inactive
same,Potency,[7],inactive
Nc1nc(NC2CC2)cc(-c2cccc(Cl)c2Cl)n1,Potency,[1],inactive
same,Potency,[5],20 µM (active)
same,Potency,[7],inactive
CN(C)CCC(CSc1ccccc1)Nc1ccc(S(=O)(=O)NC(=O)c2ccc(N3CCN(Cc4ccccc4-c4ccc(Cl)cc4)CC3)cc2)cc1[N+](=O)[O-] (stereo not drawn),Potency,[1],inactive
same,Potency,[3],inactive
same,Potency,[5],inactive
same,Potency,[6],inactive
same,Potency,[4],inactive
CCNC(=O)C#Cc1ccc2c(C(=Nc3ccc(CN(C)C)cc3)c3ccccc3)c(O)[nH]c2c1,Potency,[1],inactive
same,Potency,[6],inactive
same,Potency,[4],inactive
same,Potency,[7],0.447 µM (active)
COc1cc2ncnc(Oc3ccc(CC(=O)Nc4cnn(C(C)C)c4)cc3)c2cc1OC,Potency,[1],inactive
same,Potency,[3],inactive
same,Potency,[5],inactive
same,Potency,[6],inactive
same,Potency,[4],inactive
same,Potency,[7],inactive
COc1cc(N2CCC(O)CC2)ccc1Nc1nc(Nc2ccccc2S(=O)(=O)C(C)C)c2[nH]cnc2n1,Potency,[1],inactive
same,Potency,[3],inactive
same,Potency,[6],inactive
same,Potency,[4],inactive
same,Potency,[7],inactive
CCn1nc(C2CCN(C(=O)CCO)CC2)nc1-c1cnc(N)c(-c2nnc(C(C)(C)C)o2)n1,Potency,[1],inactive
same,Potency,[3],inactive
same,Potency,[5],inactive
same,Potency,[6],inactive
same,Potency,[4],inactive
same,Potency,[7],inactive
Fc1ccc(-c2nc(C3CCNCC3)sc2-c2ccnc(NC3CC3)n2)cc1,Potency,[1],inactive
same,Potency,[6],inactive
same,Potency,[7],inactive
CCCC(CCC)C(=O)Nc1ccn([C@@H]2O[C@H](CO)[C@@H](O)C2(F)F)c(=O)n1,Potency,[1],inactive
same,Potency,[5],inactive
same,Potency,[6],inactive
same,Potency,[4],inactive
COc1cccc(OCCCN)c1-c1cc(Nc2cnc(C#N)cn2)n[nH]1,Potency,[8],14.1 µM (active)
same,Potency,[2],inactive
C#Cc1cccc(Nc2nc3cc(C(=O)O)ccc3c3cncnc23)c1,Potency,[1],inactive
same,Potency,[5],11.2 µM (active)
same,Potency,[4],inactive
Cc1cc(Nc2nc(-c3ccccc3)nc3ccccc23)n[nH]1,Potency,[1],inactive
same,Potency,[3],inactive
same,Potency,[7],inactive
CC(C)n1cnc2c(-c3cnc(N)nc3)nc(N3CCOCC3)nc21,Potency,[1],inactive
same,Potency,[6],1.12 µM (active)
same,Potency,[4],inactive
NC(=O)CCCSc1nc(N)nc(-c2c(Cl)cc3c4c(cccc24)COC3)n1,Potency,[1],0.891 µM (active)
same,Potency,[5],inactive
same,Potency,[7],0.708 µM (active)
O=C(NCCCc1ccccc1)c1cccc(-c2cc(O)c3ncccc3c2)c1,Potency,[8],inactive
same,Potency,[2],inactive
